Test results from PubChem BioAssay AID1117293 (Broad Institute, 2014).
Potency and affinity values are given separately. Inconclusive results are not listed. A number with no mark means an inactive call.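 How the source made its calls: active means cytotoxic in every repeat run, with fitted half-maximal concentration at most twice the top tested dose; inconclusive means runs disagree, or flat partial drop, or poor curve fit; inactive means inactive in every run.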

Assay: HEK293T cell cytotoxicity, dose response, cytotoxicity control, CellTiter-Glo luminescence, dry powder, set 20 (AID 1117293)
Conditions: HEK293T viability, CellTiter-Glo ATP luminescence, 72 h; series mostly up to 26 µM; activity change, negative = cytotoxicity: at the top concentration

Compared with `CC(=O)N1CCN(C(=O)C2(NC(=O)Nc3cccc(F)c3)CCCCC2)CC1`, `CC(=O)N1CCN(C(=O)C2(NC(=O)Nc3ccc(F)cc3)CCCC2)CC1` is higher in “activity change, negative = cytotoxicity” value: -6.5% for the first, -2.16% for the second.

First: Cn1cnc(S(=O)(=O)Nc2cc(C(F)(F)F)ccc2N2CCCCC2)c1
Second: Cc1ccccc1S(=O)(=O)Nc1cc(C(F)(F)F)ccc1N1CCCCC1
The “activity change, negative = cytotoxicity” value of the first is higher: 4.84% for the first, -7.06% for the second.

First: COc1ccc(C(=O)O)cc1S(=O)(=O)Nc1ccc(N2CCCCC2)cc1C(F)(F)F
Second: COc1ccc(C(=O)Nc2cc(C(F)(F)F)ccc2N2CCCCC2)cc1S(=O)(=O)O
The “activity change, negative = cytotoxicity” value of the first is higher: 4.22% for the first, -0.693% for the second.

First: NC(=NCCc1c[nH]c2ccccc12)NS(=O)(=O)c1cc(F)ccc1F
Second: COc1ccc(C(=O)Nc2cccc(C(F)(F)F)c2)cc1S(=O)(=O)O
The “activity change, negative = cytotoxicity” value of the first is higher: -14.3% for the first, -16.2% for the second.

First: O=S(=O)(Nc1cc(C(F)(F)F)ccc1N1CCCCC1)c1ccccc1
Second: O=S(=O)(Nc1cc(C(F)(F)F)ccc1N1CCCCC1)c1ccc(Br)cc1
The “activity change, negative = cytotoxicity” value of the first is higher: -6.45% for the first, -7.61% for the second.

Compared with `CC(=O)N1CCN(C(=O)C2(NC(=O)Nc3ccccc3C(F)(F)F)CCCCC2)CC1`, `CC(=O)N1CCN(C(=O)C2(NC(=O)Nc3ccc(C(F)(F)F)cc3)CCCCC2)CC1` is higher in “activity change, negative = cytotoxicity” value: -13.6% for the first, -10.4% for the second.

First: COc1ccc(C(=O)Nc2ccccc2N2CCCCC2)cc1S(=O)(=O)O
Second: COc1ccc(C(=O)Nc2cc(C)ccc2N2CCCCC2)cc1S(=O)(=O)O
The “activity change, negative = cytotoxicity” value of the first is lower: -2.25% for the first, -1.51% for the second.

Going from `CC(=O)N1CCN(C(=O)C2(NC(=O)NCCc3ccccc3)CCCCC2)CC1` to `CC(=O)N1CCN(C(=O)C2(NC(=O)Nc3ccccc3)CCCC2)CC1`, the “activity change, negative = cytotoxicity” value rises from -9.03% to 4.55%.

Going from `O=C(Nc1cc(C(F)(F)F)ccc1N1CCCCC1)c1ccc(S(=O)(=O)O)cc1` to `COc1ccc(C(=O)Nc2cc(C(F)(F)F)ccc2N2CCCC2)cc1S(=O)(=O)O`, the “activity change, negative = cytotoxicity” value falls from 8.17% to -14.3%.

Going from `O=S(=O)(Nc1cc(C(F)(F)F)ccc1N1CCCCC1)c1ccc(C(F)(F)F)cc1` to `O=[N+]([O-])c1cccc(S(=O)(=O)Nc2cc(C(F)(F)F)ccc2N2CCCCC2)c1`, the “activity change, negative = cytotoxicity” value rises from -43.1% to -23.7%.

Compared with `CC(=O)N1CCN(C(=O)CNC(=O)Nc2ccc(C)cc2)CC1`, `CC(=O)N1CCN(C(=O)C2(NC(=O)Nc3ccc(C(C)C)cc3)CCCC2)CC1` is higher in “activity change, negative = cytotoxicity” value: -21.5% for the first, 4.56% for the second.

Going from `Cc1ccc(NC(=O)NC2(C(=O)N3CCN(c4ccccc4)CC3)CCCCC2)cc1` to `CC(=O)N1CCN(C(=O)C2(NC(=O)NC(C)(C)C)CCCCC2)CC1`, the “activity change, negative = cytotoxicity” value falls from 3.02% to -21.7%.
